Data from publication PMC4336329 (PLoS ONE, 2015).
About 14,000 (4.5%) of roughly 310,000 compounds showed an effect of 50% or more. Effects have a minus sign here. The entries come from a sample that favours strong results as a whole.

Biological target: human ether-à-go-go-related gene (hERG) potassium channel (human, UniProt Q12809)
Test: primary screen, population patch clamp on CHO cells stably expressing hERG; higher = less effect of the substance
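Further: peak tail current of the secondary pulse compared with the same well before compound.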

Chain of human ether-à-go-go-related gene (hERG) potassium channel (Q12809 whole entry, looked up): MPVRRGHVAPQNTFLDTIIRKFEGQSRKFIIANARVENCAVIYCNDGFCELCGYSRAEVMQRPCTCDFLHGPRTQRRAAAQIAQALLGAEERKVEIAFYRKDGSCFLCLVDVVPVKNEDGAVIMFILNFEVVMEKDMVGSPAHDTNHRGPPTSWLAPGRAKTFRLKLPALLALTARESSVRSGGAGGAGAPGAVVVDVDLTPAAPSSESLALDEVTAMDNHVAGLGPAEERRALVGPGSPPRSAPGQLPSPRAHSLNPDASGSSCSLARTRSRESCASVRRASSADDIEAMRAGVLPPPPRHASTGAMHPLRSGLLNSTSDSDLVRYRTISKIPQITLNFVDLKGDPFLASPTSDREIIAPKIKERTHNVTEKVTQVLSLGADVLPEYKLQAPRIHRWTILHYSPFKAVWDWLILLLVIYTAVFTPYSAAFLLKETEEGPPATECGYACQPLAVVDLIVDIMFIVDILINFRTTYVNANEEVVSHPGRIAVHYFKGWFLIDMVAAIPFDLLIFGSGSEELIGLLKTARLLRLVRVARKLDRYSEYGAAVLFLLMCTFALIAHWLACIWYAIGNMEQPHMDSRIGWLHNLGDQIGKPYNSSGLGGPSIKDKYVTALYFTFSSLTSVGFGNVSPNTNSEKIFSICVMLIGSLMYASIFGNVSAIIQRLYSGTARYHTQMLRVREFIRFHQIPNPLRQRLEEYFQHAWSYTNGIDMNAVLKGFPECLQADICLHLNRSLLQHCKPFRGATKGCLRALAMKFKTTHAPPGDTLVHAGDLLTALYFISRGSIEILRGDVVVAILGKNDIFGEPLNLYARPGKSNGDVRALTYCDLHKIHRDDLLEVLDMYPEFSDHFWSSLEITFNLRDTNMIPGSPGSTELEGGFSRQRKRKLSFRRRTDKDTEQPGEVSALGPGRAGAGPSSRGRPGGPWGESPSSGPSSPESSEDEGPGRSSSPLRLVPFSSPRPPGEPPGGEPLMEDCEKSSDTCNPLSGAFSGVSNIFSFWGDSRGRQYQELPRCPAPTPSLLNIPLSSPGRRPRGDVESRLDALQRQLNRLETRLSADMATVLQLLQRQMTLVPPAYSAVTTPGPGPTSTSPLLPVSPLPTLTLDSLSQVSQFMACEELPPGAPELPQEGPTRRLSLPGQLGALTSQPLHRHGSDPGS

| SMILES | hERG current change (%, negative = inhibition) at 10uM |
| --- | --- |
| COc1cccc(C2c3[nH]c4ccccc4c3CCN2Cc2cnc(C)s2)c1OC (centres unmarked) | 2.51% |
| C=CCn1c(SCc2ccc(C#N)cc2)nnc1-c1ccc(C)cc1 | -71.3% |
| O=C(NCc1cccs1)c1cc2c(s1)-c1ccccc1OC2 | 1.42% |
| Cc1nc(SCC(=O)N2CCOCC2)c2c(=O)n(C)c(=O)n(C)c2n1 | 0.699% |
| Cl.OCCCCNCc1ccc(OCc2ccc(Cl)cc2Cl)cc1 | -51.6% |
| CCN1CCC(Nc2ccnc3cc(Cl)ccc23)CC1 | -40.5% |
| Cc1cccc(S(=O)(=O)NCCC(=O)OC(C)C(=O)NC(=O)NC2CCCCC2)c1 (centres unmarked) | -20.8% |
| CC1=CC(c2ccc(Cl)cc2)n2ncnc2N1 (centres unmarked) | -9.02% |
| Fc1ccccc1CNc1nc(-c2cccnc2)nc2ccccc12 | 17.8% |
| CC(C)(C)NC(=O)C(c1ccc(O)cc1)N(C(=O)CCC(=O)Nc1nccs1)c1cccc(F)c1 (centres unmarked) | 16.8% |
| COc1ccc(C2=NS(=O)(=O)N(C)C(C(=O)NCc3ccco3)=C2)cc1OC | -48.9% |
| CC(NC(=O)C1CCN(C(=O)[C@@H]2Cc3ccccc3CN2)CC1)c1ccccc1 (some centres unmarked) | -25.7% |
| C#CCOc1ccc(/C=C2\SC(=S)N(Cc3cccnc3)C2=O)cc1 | 15.9% |
| Cc1ccc2[nH]c3c(=O)n(CC(=O)NCCCN4CCN(c5ccc(F)cc5)CC4)ncc3c2c1 | 14.8% |
| COc1ccc(Cl)cc1NC(=O)c1cc(-c2ccc(C)cc2O)n[nH]1 | 15.9% |
| CCN1CCCC1CNC(=O)C(=O)NCCc1ccc(OC)c(OC)c1 (centres unmarked) | -1.49% |
| Cc1ccc(-c2csc(NC(=O)c3cc([N+](=O)[O-])ccc3N3CCOCC3)n2)cc1 | 15.4% |
| CN(C)CCCN(C(=O)c1ccc2c(c1)OCCO2)c1nc2cc3c(cc2s1)OCO3.Cl | -56% |
| CCC(=O)N(c1nnc(SCC(=O)NN2C(=O)NC3(CCC(C)CC3)C2=O)s1)C1CC1 (centres unmarked) | -5.47% |
| Cc1ccc(-c2nnn(CC(=O)N(Cc3ccco3)C(C(=O)NC(C)(C)C)c3cccs3)n2)o1 (centres unmarked) | -19.2% |
| COc1cccc(NC(=O)CN2CCN(CC(=O)Nc3ccccc3Cl)CC2)c1 | -61% |
| CNC(=O)C(C)Sc1ccc(S(=O)(=O)N2CCOCC2)cn1 (centres unmarked) | -0.356% |
| CCNC(=S)N1CCN(C(c2ccccc2)c2ccccc2)CC1 | 2.6% |

| SMILES | hERG current change (%, negative = inhibition) at 10uM |
| --- | --- |
| CCc1ccc2[nH]c(=O)c(-c3ccccc3)c(O)c2c1 | 17.5% |
| c1ccc2c(CN3CCCCC3)c[nH]c2c1 | -38% |
| COc1ccc(Cl)cc1NC(=O)COC(=O)C1CC1 | -0.403% |
| Cc1cccc(CSc2ccc3nnc(-c4cccnc4)n3n2)c1 | -66.5% |
| Cc1cc(C=O)c(C)n1-c1ccc(Oc2ccc([N+](=O)[O-])cn2)cc1 | -56.7% |
| CC(C)N1CCC(N2CCN(CC#Cc3ccccc3)CC2CCO)CC1 (centres unmarked) | 0.615% |
| O=C(Nc1ccc(F)cc1F)c1sccc1SCc1cccc(C(F)(F)F)c1 | -4.52% |
| CCCCn1c(SCC(=O)N(CC)C2CCS(=O)(=O)C2)nc2cc(S(N)(=O)=O)ccc21 (centres unmarked) | -5.49% |
| O=C(CCN1C(=O)C2C3CCC(C3)C2C1=O)OCC(=O)c1ccc(Cl)cc1 (centres unmarked) | -53.2% |
| COc1cc2c(cc1OC)C(c1cccs1)N(C(=O)c1cccc(S(=O)(=O)N(C)C)c1)CC2 (centres unmarked) | -70.7% |
| CC1CCCN(CC(O)COCc2ccccc2)C1.Cl (centres unmarked) | -1.07% |
| COc1ccccc1Nc1nc(N)nc(CSC(=S)N2CCC(C)CC2)n1 | -13.7% |
| Cn1cc2cccc([N+](=O)[O-])c2n1 | 2.69% |
| O=C(O)c1csc(Cc2ccccc2)n1 | 15.1% |
| O=[N+]([O-])c1cc([As](=O)(O)O)ccc1O | 19.8% |
| CS(=O)(=O)c1ccc(Cl)c(NC(=O)COC(=O)c2ccc(-n3cnnn3)cc2)c1 | -7.82% |
| Cc1ccc(S(=O)(=O)Nc2cc(C(=O)O)ccc2N2CCCCC2)cc1 | 9.4% |
| COc1ccc(S(=O)(=O)N2CCN(C3Cc4ccccc4C3)CC2)cc1 | 11.8% |
| CCCCn1c(O)c(C(C)=NCCN2CCCCC2)c(=O)[nH]c1=O | -21.7% |
| CCC1(CC)NC(=O)N(CC(=O)OC(C)C(=O)Nc2ccc(NC(C)=O)cc2)C1=O (centres unmarked) | 3.1% |
| O=S(=O)(c1ccccc1)c1nc(-c2ccco2)oc1N1CCCCC1 | -37.1% |
| O=S(=O)(Cc1ccccc1)NCC1CCCN(Cc2ccc3nonc3c2)C1 (centres unmarked) | -51.2% |
| CCCOC(=O)CSc1nc(N2CCOCC2)c2c(c1C#N)CC(C)(C)OC2 | -40.5% |

| SMILES | hERG current change (%, negative = inhibition) at 10uM |
| --- | --- |
| O=C(COc1ccccc1)N1CCN(C(=O)Cc2ccccc2)CC1 | -1.51% |
| COc1ccc(-c2csc3ncnc(N4CCN(C(=O)c5ccco5)CC4)c23)cc1 | -75.3% |
| CCN(CC(=O)NCc1cccs1)C(=O)c1ccc(-c2cccc(C(F)(F)F)c2)o1 | -82.3% |
| CC(=O)Nc1ccc(NC(=O)C2CCCN(c3ncccn3)C2)cc1 (centres unmarked) | 2.63% |
| N#Cc1ccc(COC(=O)c2cnc(Cl)c(Cl)c2)cc1 | 8.12% |
| O=C(NCc1cccs1)C1CCN(S(=O)(=O)c2ccccc2F)CC1 | 10.4% |
| O=C(c1ccc([N+](=O)[O-])s1)N1CCN(c2cccc(Cl)c2)CC1 | -66.1% |
| O=C(CCc1ccc(F)c(F)c1)NC1CCCN(Cc2ccc(Cl)cc2)C1 (centres unmarked) | -66% |
| CCc1ccc2c(CN(C)Cc3ccccc3OC)cc(=O)oc2c1.O=C(O)C(=O)O | -21.3% |
| Cl.O=C(NCCCN1CCOCC1)c1ccc(CSc2ccc(Cl)cc2)cc1 | -59.2% |
| Cc1ccc2nc(N3CCN(c4ccccc4F)CC3)c(C=O)c(=O)n2c1 | -70.1% |
| COc1ccc(CC(=O)Nc2ccc(F)c(Cl)c2)cc1S(=O)(=O)N1CCOCC1 | -46.1% |
| Cc1ccc(S(=O)(=O)N(C)c2ccc(OC(C)C(=O)N3CCCC3)cc2)cc1C (centres unmarked) | -37.6% |
| O=C(Nc1ccc(F)cc1F)NC1CCN(S(=O)(=O)c2ccc(F)cc2)CC1 | 9.78% |
| COc1ccc(CCN(C(=O)c2snc(C(N)=O)c2N)C(C)C(=O)NC2CCCCC2)cc1OC (centres unmarked) | -13.9% |
| CCN(C(=O)CN1CCN(S(=O)(=O)c2ccccc2C(F)(F)F)CC1)c1c(N)n(Cc2ccccc2)c(=O)[nH]c1=O | 13.6% |
| CCOc1ccc(OCc2cccc(C(=O)N3CCCCCC3)c2)cc1 | -69.3% |
| Cc1nnc(SCC(=O)NC2CCCc3ccccc32)n1-c1ccccc1 (centres unmarked) | -0.602% |
| CCC1CCCCN1S(=O)(=O)c1ccc2[nH]c(=O)ccc2c1 (centres unmarked) | -60.1% |
| Cc1cc(C)n(CC(O)CN(c2ccccc2)S(=O)(=O)c2ccc3ccccc3c2)n1 (centres unmarked) | -6.13% |
| Cc1ccc2[nH]c(=O)c(CC(=O)O)c(-c3ccccc3)c2c1 | 17.7% |
| CC(C)(C)C(=O)Oc1ccc2cc(-c3ccc4ccccc4n3)c(=O)oc2c1 | -10.5% |
| CC(NC(=O)C(=O)N1CCCCC1)C(c1cccs1)N1CCN(c2ccccc2F)CC1 (centres unmarked) | 1.73% |

| SMILES | hERG current change (%, negative = inhibition) at 10uM |
| --- | --- |
| COC(=O)c1cc(S(=O)(=O)NCC2CCN(Cc3ccc(F)cc3)CC2)c[nH]1 | -57% |
| OCC#CC[N+]1(CC#Cc2ccccc2)CCCC1.[Br-] | 14.5% |
| CCCc1n[nH]c(=O)c2c1nnn2Cc1ccccc1 | 4.86% |
| CN(Cc1cccs1)c1nc(-c2cccnc2)nc2ccccc12 | -53.5% |
| Cc1ccc2c(c1)C1CN(C)CCC1N2C(=O)c1ccccc1NS(=O)(=O)c1cccc(C(F)(F)F)c1.Cl (centres unmarked) | -48.5% |
| CCOC(=O)Cn1c(=O)c2c(nc3n2CCCCN3c2ccc(C)cc2)n(C)c1=O | -19.5% |
| COC(=O)c1ccccc1NC(=O)CSc1nnc(-c2cccc(NC(C)=O)c2)n1C | -3.68% |
| Cc1ccccc1C(=O)NNC(=O)Nc1ccccc1 | 11.6% |
| Cc1noc(C)c1S(=O)(=O)N1CCC(C(=O)N2CCN(c3ccccc3Cl)CC2)CC1 | -13.6% |
| CC(C)c1nc2ccc(NC(=O)C34CC5CC(CC(C5)C3)C4)cc2[nH]1 | 4.9% |
| Cc1ccc(S(=O)(=O)N2CCOCC2)cc1NC(=O)c1cc([N+](=O)[O-])ccc1N1CCOCC1 | -67.7% |
| CN(CCCNC(=O)c1nn(C)c2c1CS(=O)(=O)c1ccccc1-2)Cc1ccccc1 | -46.9% |
| Cc1nn(C)c(C)c1S(=O)(=O)N(CC(=O)NCCCN1CC(C)CC(C)C1)c1ccc(C(C)C)cc1 (centres unmarked) | -66.4% |
| O=C(Nc1ncc(Cc2ccccc2)s1)C1=NCCN1 | 6.81% |
| Cc1nc2ccccc2c(=O)n1Cc1ccc([N+](=O)[O-])cc1 | -74.4% |
| O=C(Nc1nc2c(F)cccc2s1)C1CC1 | -8.38% |
| COc1ccc(CCNC(=O)c2cc(-c3ccc4c(c3)OCO4)on2)cc1OC | -4.11% |
| O=C(c1sccc1Br)N1CCN(Cc2ccc3c(c2)OCO3)CC1 | -11% |
| CCOc1ccc(N2CC(C(=O)NC3CCCC3)CC2=O)cc1 (centres unmarked) | 2.11% |
| O=C(c1cc2c(=O)n3ccccc3nc2s1)N1CCN(Cc2ccccc2)CC1 | -27.7% |
| Cc1cccc(C)c1N(CC(O)Cn1c2ccccc2c2ccccc21)S(C)(=O)=O (centres unmarked) | 18.6% |
| Cc1cc(C)c(S(=O)(=O)Nc2nccs2)c(C)c1 | 0.875% |
| O=C(NCCNc1ccc([N+](=O)[O-])cc1)c1ccco1 | -23.7% |
